Assay outcomes: PubChem BioAssay, Sanford-Burnham Center for Chemical Genomics
This is a sample that favours compounds with a hit; in the whole collection about 3.2% have one here.
CRFR2-BP antag: CRF-BP/CRF-R2 complex antagonism; 350,000 tested, 0.59% active; HEK293 CRF-R2/CRF-BP, CRF-induced calcium fluorescence; AID 588475; inhibition, % at 11.8 µM;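 active = inhibition of the ligand-induced calcium signal above about 50% at the single tested concentration, limit read from the data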
CRFR2-BP ag: CRF-BP/CRF-R2 complex agonism; HEK293 CRF-R2/CRF-BP, calcium dye fluorescence (FLIPR); percent of saturating CRF peptide response; activation, % at 13.2 µM; 350,000 tested, 0.46% active; AID 588473;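 active = activation of at least 50%, plus an integration ratio under a set limit after plate pattern correction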;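 note: plate controls were neutral control wells without compound for no effect and CRF at EC100 for full effect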
aDG glyco act: alpha-DG glycosylation activation; Pro5-aDG cells, alpha-DG glycosylation AlphaScreen (IIH6); 0% Pro5, 100% B10-LARGE cell signal; activation, % at 10 µM; 360,000 tested, 0.22% active;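 active = activation of at least 8% versus controls, or a plate z-score of at least 8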;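 note: Pro5 are CHO cells carrying HIG-tagged alpha-DG that lacks glycosylation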
FAS-TE inh: inhibitors of human fatty acid synthase thioesterase domain. P49327. recombinant FAS-TE, OMFH fluorogenic substrate, fluorescence endpoint. inhibition, % at 15 µM. 360,000 tested, 0.67% active;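 active = compounds whose normalised, plate-corrected inhibition of enzyme fluorescence in the single-dose primary screen is 50% or more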;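 note: 0% = DMSO with enzyme and 100% = substrate without enzyme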
Target sequence (P49327 whole entry, looked up, the tested form may be a part): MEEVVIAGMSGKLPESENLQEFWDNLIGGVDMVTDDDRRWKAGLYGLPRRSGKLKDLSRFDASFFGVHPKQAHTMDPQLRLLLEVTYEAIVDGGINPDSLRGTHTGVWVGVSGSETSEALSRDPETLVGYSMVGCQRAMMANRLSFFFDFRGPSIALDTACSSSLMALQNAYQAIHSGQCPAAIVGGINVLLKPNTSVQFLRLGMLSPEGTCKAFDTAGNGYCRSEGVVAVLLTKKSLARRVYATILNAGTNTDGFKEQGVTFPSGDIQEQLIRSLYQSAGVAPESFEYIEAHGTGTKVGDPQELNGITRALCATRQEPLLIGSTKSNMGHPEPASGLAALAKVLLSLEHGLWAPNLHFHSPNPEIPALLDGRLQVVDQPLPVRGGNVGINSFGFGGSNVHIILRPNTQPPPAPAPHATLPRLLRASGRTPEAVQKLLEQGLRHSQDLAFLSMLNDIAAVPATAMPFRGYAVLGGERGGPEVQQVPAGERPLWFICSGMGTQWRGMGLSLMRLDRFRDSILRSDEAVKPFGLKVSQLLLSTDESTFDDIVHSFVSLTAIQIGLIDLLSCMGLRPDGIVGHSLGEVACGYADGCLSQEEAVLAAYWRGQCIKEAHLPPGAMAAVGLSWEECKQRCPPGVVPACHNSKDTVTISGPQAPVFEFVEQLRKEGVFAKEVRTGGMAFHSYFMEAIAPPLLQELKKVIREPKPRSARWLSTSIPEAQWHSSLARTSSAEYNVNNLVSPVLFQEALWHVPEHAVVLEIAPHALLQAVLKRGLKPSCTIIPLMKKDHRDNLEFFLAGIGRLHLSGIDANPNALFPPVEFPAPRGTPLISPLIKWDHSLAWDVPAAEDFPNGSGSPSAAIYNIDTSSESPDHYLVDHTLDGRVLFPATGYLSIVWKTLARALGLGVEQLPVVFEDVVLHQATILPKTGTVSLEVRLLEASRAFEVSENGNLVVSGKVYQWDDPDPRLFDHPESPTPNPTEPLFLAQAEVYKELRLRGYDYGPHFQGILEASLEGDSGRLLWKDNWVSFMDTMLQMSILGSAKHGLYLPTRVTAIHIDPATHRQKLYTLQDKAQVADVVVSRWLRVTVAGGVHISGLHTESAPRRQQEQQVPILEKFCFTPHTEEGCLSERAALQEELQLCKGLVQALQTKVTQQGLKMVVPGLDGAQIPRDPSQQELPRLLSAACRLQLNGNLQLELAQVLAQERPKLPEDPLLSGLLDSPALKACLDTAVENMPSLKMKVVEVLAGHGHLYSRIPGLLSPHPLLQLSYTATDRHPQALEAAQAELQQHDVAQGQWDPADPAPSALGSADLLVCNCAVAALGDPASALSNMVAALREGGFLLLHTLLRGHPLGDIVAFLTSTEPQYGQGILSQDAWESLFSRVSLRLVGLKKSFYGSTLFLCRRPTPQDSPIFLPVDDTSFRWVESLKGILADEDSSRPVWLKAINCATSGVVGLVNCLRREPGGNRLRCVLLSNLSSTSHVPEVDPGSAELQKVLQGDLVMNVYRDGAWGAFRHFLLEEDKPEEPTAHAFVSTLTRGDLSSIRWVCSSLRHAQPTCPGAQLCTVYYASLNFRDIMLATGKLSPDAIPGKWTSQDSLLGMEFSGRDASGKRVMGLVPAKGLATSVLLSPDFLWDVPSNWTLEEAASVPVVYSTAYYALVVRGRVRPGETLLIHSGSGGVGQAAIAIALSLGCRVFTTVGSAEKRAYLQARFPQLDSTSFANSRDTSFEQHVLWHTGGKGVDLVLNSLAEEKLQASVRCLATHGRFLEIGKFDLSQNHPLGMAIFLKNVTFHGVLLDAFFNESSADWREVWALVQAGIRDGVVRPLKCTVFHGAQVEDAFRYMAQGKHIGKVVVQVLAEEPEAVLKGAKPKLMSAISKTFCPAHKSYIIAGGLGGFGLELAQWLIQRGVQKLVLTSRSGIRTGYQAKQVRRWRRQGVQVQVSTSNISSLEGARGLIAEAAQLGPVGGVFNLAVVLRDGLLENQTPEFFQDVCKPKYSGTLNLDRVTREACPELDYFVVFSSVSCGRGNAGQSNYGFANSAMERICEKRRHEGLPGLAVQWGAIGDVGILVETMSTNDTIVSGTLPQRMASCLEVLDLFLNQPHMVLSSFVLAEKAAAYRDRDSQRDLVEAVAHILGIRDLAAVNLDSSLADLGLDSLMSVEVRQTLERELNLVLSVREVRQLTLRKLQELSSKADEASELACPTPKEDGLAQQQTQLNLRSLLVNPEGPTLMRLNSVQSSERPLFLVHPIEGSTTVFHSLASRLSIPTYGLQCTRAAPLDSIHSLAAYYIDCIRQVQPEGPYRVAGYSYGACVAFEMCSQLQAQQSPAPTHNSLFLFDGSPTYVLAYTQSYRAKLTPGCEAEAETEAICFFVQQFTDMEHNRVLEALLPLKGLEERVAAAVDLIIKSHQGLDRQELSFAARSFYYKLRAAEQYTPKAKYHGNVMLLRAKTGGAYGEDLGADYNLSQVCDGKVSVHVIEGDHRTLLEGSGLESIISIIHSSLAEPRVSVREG
H9c2 protect: myocardial damage modulation in H9c2 cells; H9c2 cardiomyocytes, H2O2 injury protection, ATPLite, 2 h; protection from H2O2 cell death, % at 20 µM; 360,000 tested, 0.63% active; AID 588492;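 active = compounds giving at least 50% protection of heart cells from peroxide-induced death in the single-dose screen, raw or plate-pattern-corrected value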;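 note: 0% = DMSO wells with peroxide and 100% = DMSO wells without peroxide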
PfG6PD inh: PfG6PD (Plasmodium falciparum) enzyme inhibition; PfGluPho enzyme, NADPH resazurin-diaphorase fluorescence; AID 504690; inhibition, % at 20 µM; 350,000 tested, 0.78% active;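 active = inhibition reaching at least a set limit at 20 µM in the primary screen, cut at about 59% in these data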;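 note: 0% = DMSO wells with substrate and 100% = DMSO wells lacking glucose-6-phosphate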
PfGluPho conf: confirmation of Plasmodium falciparum G6PD inhibitors; shares compounds with PfG6PD inh; inhibition, % at 20 µM; recombinant PfGluPho, NADPH-diaphorase-resazurin fluorescence; 2,400 tested, 34% active;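 active = inhibition of at least 50% at 20 µM in any single replicate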;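 note: 0% = DMSO with substrate and 100% = DMSO lacking glucose-6-phosphate substrate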
Diaph ctr 10uM: counter-screen for P. falciparum G6PD inhibitors: diaphorase inhibitors, oxidizers; diaphorase-coupled resazurin reduction, fluorescence, NADPH 10 uM; shares compounds with PfG6PD inh; 820 tested, 39% active; inhibition, % at 20 µM;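 active = average inhibition reaching 50% or more with the compound at 20 µM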;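 note: resorufin red fluorescence formed as diaphorase reduces resazurin using NADPH; 0% = DMSO with enzyme and 100% = DMSO without enzyme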
Diaphorase 30uM: counter-screen for P. falciparum G6PD inhibitors: diaphorase inhibitors, oxidizers; shares compounds with PfG6PD inh; Diaphorase/resazurin coupled assay, resorufin fluorescence, 30 uM NADPH; inhibition, % at 20 µM; 820 tested, 29% active; AID 504863;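 active = inhibition averaging 50% or more, tested at 20 µM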;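 note: 0% = DMSO with enzyme and 100% = DMSO wells lacking diaphorase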
The depositor's hits bear a star; . = no result shown.

SMILES	CRFR2-BP antag	CRFR2-BP ag	aDG glyco act	FAS-TE inh	H9c2 protect	PfG6PD inh	PfGluPho conf	others
CCS(=O)(=O)N1CCN(c2ccc([N+](=O)[O-])c(NC(C)c3ccccc3)c2)CC1 (stereo unspecified)	-9	-1	0	41	3	78*	54*	Diaph ctr 10uM=34;Diaphorase 30uM=24
Nc1ccccc1C(=O)NNc1c2ccccc2nc2ccccc12	5	-8	0	6	9	16	.
Cc1ccc(OCCCn2cc(C#N)c3ccccc32)cc1	13	6	0	32	-12	68*	8
Cc1cccc(C(=O)Nc2nnc(S(=O)(=O)N3CCC(C)CC3)s2)c1	-25	5	0	-2	-7	70*	23
Cc1cc(C=O)sc1[B-](F)(F)F	-4	0	0	-6	9	-8	.
Cc1nc2c(O)c3c(c(O)c2nc1C)C1C=CC3CC1	-6	-2	0	-2	-15	123*	102*	Diaph ctr 10uM=95*;Diaphorase 30uM=89*
COc1ccc(-c2cc(-c3n[nH]c(=S)n3-c3cc(OC)ccc3OC)[nH]n2)cc1	1	0	0	-3	-2	59	23
COCC(=O)OC1CCn2c1nc1c2C(=O)C(C)=C(NC(C)=O)C1=O (stereo unspecified)	-6	-1	8	-12	-17	123*	104*	Diaph ctr 10uM=99*;Diaphorase 30uM=89*
COC(=O)c1[nH]c2ccc(C)cc2c1NS(=O)(=O)c1ccc(F)cc1	-6	-2	0	-16	-14	68*	24
Cc1nn(-c2ccccc2)c(Cl)c1/C=N/Nc1nc2ccccc2n1C	-2	-1	5	9	10	102*	47*	Diaph ctr 10uM=37;Diaphorase 30uM=38
COc1ccc(OC)c2c1C(=O)C(Cl)=C(Cl)C2=O	29	0	0	30	-15	125*	112*	Diaph ctr 10uM=81*;Diaphorase 30uM=42
Cc1ccsc1/C=N\NC(=O)CC(=O)NCc1ccccc1	8	-1	0	1	3	86*	73*	Diaph ctr 10uM=61*;Diaphorase 30uM=41
CCOc1ccc(N)c(SSc2cc(OCC)ccc2N)c1	3	1	0	-10	-14	68*	45
CCN1CCCC1CNC(=O)c1ccc2c(c1)NC(=O)/C(=C\c1ccc(C)cc1)S2 (stereo unspecified)	0	2	0	-20	-17	117*	104*	Diaph ctr 10uM=-12;Diaphorase 30uM=-3
COC(=O)c1ccc(CN2C(=O)NC(CC(C)C)C2=O)cc1 (stereo unspecified)	-29	-2	0	-2	1	-6	.
CCOC(=O)c1ccc(-n2c(N)c(C(=O)NCC3CCCO3)sc2=S)cc1 (stereo unspecified)	-1	0	0	-26	-3	74*	53*	Diaph ctr 10uM=11;Diaphorase 30uM=12
CCC(=O)/C=C1/Sc2ccccc2N1CC	-8	-2	0	-7	-20	53	.
COc1ccc(CNC(=O)C2CC(=O)N(C3CCCC3)C2)cc1 (stereo unspecified)	1	3	0	-6	1	-14	.
COc1ccc2ccccc2c1C1CC(=O)N2CN(C3CCCCC3)CSC2=C1C#N (stereo unspecified)	28	0	0	4	-16	72*	65*	Diaph ctr 10uM=-18;Diaphorase 30uM=-22
O=S(=O)(c1ccc(=S)[nH]c1)N1CCCC1	-18	-4	0	0	-6	60*	41
Cc1ccc(NS(=O)(=O)c2ccccc2Cl)c2c1CC(C)(C)O2	1	-1	0	6	-4	109*	59*	Diaph ctr 10uM=44;Diaphorase 30uM=30
COc1ccc2ccccc2c1C1CC(=O)N2CN(Cc3ccco3)CSC2=C1C#N (stereo unspecified)	25	-2	0	-2	-8	68*	42
O=C1c2cccc3c([N+](=O)[O-])ccc(c23)C(=O)N1CCc1ccccn1	23	2	0	-34	2	31	.
COc1cc(/C=C2\NC(=S)N(C)C2=O)ccc1OCc1cccc(F)c1	11	1	0	-1	-1	-4	.
O=C(O)C1C2C=CC(C2)C1C(=O)NCc1cccc(Cl)c1 (stereo unspecified)	-8	0	0	-6	-2	-15	.
SMILES	CRFR2-BP antag	CRFR2-BP ag	aDG glyco act	FAS-TE inh	H9c2 protect	PfG6PD inh	PfGluPho conf	others
CC[C@]12c3[nH]c4ccccc4c3CCN1C(=O)C(CC(=O)NCCC1=CCCCC1)C[C@@H]2C(=O)N1CCN(C(=O)c2ccco2)CC1 (stereo partly specified)	-14	-3	0	13	0	3	.
CN(C(=O)c1ccc(S(=O)(=O)N2CCCC2)cc1)C1CCCCC1	-17	-4	0	-5	18	-7	.
CCN(CC)c1nc(C#N)nc(N(CC)CC)n1	24	-1	0	14	-4	-28	.
Cc1cc(C)cc(OCC(=O)Nc2nc(-c3ccccn3)cs2)c1	8	0	1	-4	41	42	.
S=c1[nH]c(-c2ccccc2)cn1/N=C/c1cccs1	-18	-1	0	-1	-3	63*	27
Cn1cc(CC(=O)NCc2ccc(F)cc2)c2ccccc21	-10	0	0	-2	4	19	.
Cc1onc(-c2ccccc2)c1C(=O)NNC(=O)c1ccccc1	4	0	0	-7	1	-12	.
C=CCn1c(SCC(=O)Nc2ccc(F)cc2)nnc1-c1cnccn1	3	0	0	-3	-1	64*	35
CCc1cccc(C)c1NC(=S)N(CCN(C)C)C(C)c1cccnc1 (stereo unspecified)	-7	0	0	-4	4	-6	.
CO[C@H](C(=O)N(C)C[C@@H]1OCc2ccccc2-c2c(n(C)c3ccccc23)C(=O)N([C@H](C)CO)C[C@@H]1C)c1ccccc1	-23	3	0	-7	9	-5	.
CCOc1ccc(/C=C/[N+](=O)[O-])c2ccccc12	-60	12	-1	-9	-16	64*	10
CCCCC/C=C\C/C=C\C/C=C\CCCCC(=O)O	-3	2	0	6	11	-4	.
O=C(CSc1ccccn1)Nc1nonc1[N+](=O)[O-]	0	1	4	5	-10	112*	110*	Diaph ctr 10uM=87*;Diaphorase 30uM=91*
Cc1nnc(SCc2nc3scc(-c4ccccc4)c3c(=O)[nH]2)s1	10	0	0	-8	-5	60*	34
COc1cc([C@@H]2CC=C(C(=O)O)CN2S(=O)(=O)c2ccc(C)cc2)cc(OC)c1OC	0	-1	0	-10	0	9	.
CC(C(=O)NCC(=O)Nc1ccc(F)c(F)c1F)N1CCN(c2ccc(O)cc2)CC1 (stereo unspecified)	-1	0	0	4	-11	70*	43
O=C1CCN(Cc2ccccc2)C(=S)N1	-4	0	0	-2	7	10	.
CCOc1ccc(C(=O)NCc2ccc3c(c2)OCO3)cc1OCC	11	1	0	5	0	-4	.
